Test results as given in ChEMBL document CHEMBL3988442, “University of Dundee, Small-Polar-MMV Screening Library” (2021).
Screen size: about 66,000 compounds; about 960 (1.5%) showed an effect of 50% or more. Many of the other results were omitted from the sample, so strong results are more common in it than they were.

System: Trypanosoma brucei
Assay: Trypanosoma brucei 72 hour study
Format: functional, organism-based
Parameters: scale not given: in the data most compounds retested in dose-response had high values

CN(C)CCOCc1nnc2n1CCN(Cc1cccs1)CC2.O=C(O)C(F)(F)F.O=C(O)C(F)(F)F
Percent Effect (30.3 µM, […]): -17.71%

Br.Cc1ccccc1OC1CCN(CC(=O)Nc2ccn(C)n2)CC1
Percent Effect (30.3 µM, […]): 12.28%

Cc1ccccc1N1CC2(CCN(S(=O)(=O)c3ccccc3)C2)CC1=O (stereo not given)
Percent Effect (30.3 µM, […]): 11.6%

CCOc1cc2c(cc1CN1CCC3(CCCNC3=O)C1)CCC2 (stereo not given)
Percent Effect (30.3 µM, […]): 98.93%

CCOc1cc2c(cc1CN1CCC3(CC1)CNC(=O)C3)CCC2
Percent Effect (30.3 µM, […]): -17.68%

CCOc1cc(Cl)c(CN2CCC3(CCCNC3=O)C2)cc1OC (stereo not given)
Percent Effect (30.3 µM, […]): -16.79%

O=C(N1CCCC1)N1CCC2(CCN(Cc3ccccn3)C2=O)C1.O=C(O)C(F)(F)F (stereo not given)
Percent Effect (30 µM, 30.03 µM): -20.49%

CCN(CC)c1nc(Nc2cccc(C(=O)O)c2)nc2ccccc12
Percent Effect (30 µM, 30.03 µM): -36.54%

CCN(CC)c1nc(Nc2cccc(C(C)O)c2)nc2ccccc12 (stereo not given)
Percent Effect (30 µM, 30.03 µM): 78.38%

CC(O)c1cccc(Nc2nc(NCCO)c3ccccc3n2)c1 (stereo not given)
Percent Effect (30 µM, 30.03 µM): 5.503%

O=C(O)C(F)(F)F.O=C1NC2(CCN(C(=O)N3CCOCC3)CC2)CC1c1cccnc1 (stereo not given)
Percent Effect (30 µM, 30.03 µM): -17.56%

CN1CCOC(CNCc2coc(-c3cccc(F)c3)n2)C1 (stereo not given)
Percent Effect (30.3 µM, […]): 41.18%
Percent Effect (10 mM, 10 mM as filed; unlikely as a test dose): -36.07%

CN1CCOC(CNCc2c(Cl)nc3ccccn23)C1 (stereo not given)
Percent Effect (30 µM, 30.03 µM): -12.37%

CN1CCOC(CNCc2coc(-c3cccs3)n2)C1 (stereo not given)
Percent Effect (30 µM, 30.03 µM): -23.33%

CN1CCOC(CNCc2coc(-c3ccccc3)n2)C1 (stereo not given)
Percent Effect (30 µM, 30.03 µM): -39%

CN(C)CC1CN(Cc2coc(-c3ccccc3Cl)n2)CCO1 (stereo not given)
Percent Effect (30 µM, 30.03 µM): -2.77%

Cc1ccc(-c2nc(CNCC3CN(C)CCO3)co2)cc1 (stereo not given)
Percent Effect (30.3 µM, […]): 93.13%
Percent Effect (10 mM, 10 mM as filed; unlikely as a test dose): -9.822%

CN1CCOC(CNCc2coc(-c3cccc(Cl)c3)n2)C1 (stereo not given)
Percent Effect (30.3 µM, […]): 98.76%
Percent Effect (10 mM, 10 mM as filed; unlikely as a test dose): -110.4%

CN1CCOC(CNCc2coc(-c3ccccc3Cl)n2)C1 (stereo not given)
Percent Effect (30.3 µM, […]): 54.4%
Percent Effect (10 mM, 10 mM as filed; unlikely as a test dose): -73.24%

CN(C)CC1CN(Cc2coc(-c3ccccc3)n2)CCO1 (stereo not given)
Percent Effect (10 µM): -12.24%
Percent Effect (30.3 µM, […]): 1.121%

Cc1ccc(-c2nc(CN3CCOC(CN(C)C)C3)co2)cc1 (stereo not given)
Percent Effect (10 µM): 5.738%
Percent Effect (30.3 µM, […]): -1.882%

CN(C)CC1CN(Cc2coc(-c3ccc(Cl)cc3)n2)CCO1 (stereo not given)
Percent Effect (10 µM): -46.52%
Percent Effect (30.3 µM, […]): 62.36%

CN1CCOC(CNC(=O)Cc2coc(-c3ccccc3)n2)C1 (stereo not given)
Percent Effect (30.3 µM, […]): -0.1289%
Percent Effect (10 mM, 10 mM as filed; unlikely as a test dose): -18.77%

CCCS(=O)(=O)N1C[C@H]2C[C@H](C(=O)N3CCOCC3)[C@@H](C1)O2
Percent Effect (30.3 µM, […]): -5.473%

CN(C)CCOCc1nnc2n1CCN(Cc1ccc(F)cc1)CC2.O=C(O)C(F)(F)F.O=C(O)C(F)(F)F
Percent Effect (30.3 µM, […]): -11.21%

O=C(O)C(F)(F)F.O=C(c1ccco1)N1C[C@H]2CCCN(Cc3ccoc3)[C@H]2C1
Percent Effect (30 µM, 30.03 µM): -0.7502%

CC1c2ncc(Cn3cncn3)n2CCN1CC1CCOCC1.O=C(O)C(F)(F)F (stereo not given)
Percent Effect (30.3 µM, […]): -11%

Fc1cccnc1N1CCOCC2(CCCN(c3nncs3)C2)C1.O=C(O)C(F)(F)F (stereo not given)
Percent Effect (30 µM, 30.03 µM): 36.62%

CCN(CC)C(=O)CN1CCc2c(nc(C3CCNCC3)nc2NC)C1.Cl
Percent Effect (30.3 µM, […]): -24.06%

CCn1cc(N2Cc3nc(N4CCC(C)CC4)ncc3C2=O)cn1
Percent Effect (30.3 µM, […]): -21.22%

CN1CCOC(CNCc2nc(-c3ccoc3)no2)C1 (stereo not given)
Percent Effect (30 µM, 30.03 µM): -7.602%

Cc1ccc(-c2nc(CNCC3CN(C)CCO3)cs2)o1 (stereo not given)
Percent Effect (30.3 µM, […]): 4.391%

CN1CCOC(CNCc2coc(-c3ccc(Cl)cc3)n2)C1 (stereo not given)
Percent Effect (30.3 µM, […]): 99.53%
Percent Effect (10 mM, 10 mM as filed; unlikely as a test dose): 19.14%

CN1CCOC(CNCc2csc(C3CCCC3)n2)C1 (stereo not given)
Percent Effect (10 µM): -49.15%

Cc1ccc(-c2nc(CNCC3CN(C)CCO3)co2)c(C)c1 (stereo not given)
Percent Effect (30.3 µM, […]): 99.99%
Percent Effect (10 mM, 10 mM as filed; unlikely as a test dose): 61.89%

Cc1ccc(-c2nc(CNC3CCc4ncnn4C3)co2)c(C)c1 (stereo not given)
Percent Effect (30 µM, 30.03 µM): 30.05%

CN(C)CCCN(Cc1cnn(C)c1)Cc1ccco1.O=C(O)CC(O)(CC(=O)O)C(=O)O
Percent Effect (30.3 µM, […]): -23.52%

O=C(O)C(F)(F)F.O=C(O)C(F)(F)F.c1cncc(CN2Cc3nccn3CC(Cn3cccn3)C2)c1 (stereo not given)
Percent Effect (30.3 µM, […]): -81.67%

Cc1cc(-c2cnc(N3CCSCC3)nc2C(C)C)on1
Percent Effect (30.3 µM, […]): -15.33%

Cc1noc(C)c1CN1CCOCC12CCN(c1cnccn1)CC2.O=C(O)C(F)(F)F
Percent Effect (30.3 µM, […]): -24.7%
